# Measurements published in paper PMC7862700, “An all-to-all approach to the identification of sequence-specific readers for epigenetic DNA modifications on cytosine”.
# Key:
# Test in all cases: DAPPL (digital affinity profiling via proximity ligation, sequencing); 10 mM Tris-HCl pH 7.5, 50 mM NaCl, 1 mM DTT, 4% glycerol, room temperature, 30 min; GST-TFs on glutathione beads, 16-mer random dsDNA library, 0.1% formaldehyde crosslink after washing; high values mean tight binding
# FEV = target: T1, FEV (Homo sapiens, UniProt Q99581 1-238); details: protein: recombinant; tags: N-terminal GST; dsDNA, one strand shown
# T1 sequence: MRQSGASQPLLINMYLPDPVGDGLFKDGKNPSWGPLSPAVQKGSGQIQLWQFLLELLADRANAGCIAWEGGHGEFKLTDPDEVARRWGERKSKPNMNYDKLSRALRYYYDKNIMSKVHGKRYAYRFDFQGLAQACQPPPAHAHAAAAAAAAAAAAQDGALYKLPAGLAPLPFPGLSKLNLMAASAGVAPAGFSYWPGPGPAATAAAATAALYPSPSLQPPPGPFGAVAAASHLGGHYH
# Method in brief: (§1)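 Binding signal is defined as a hexamer's read frequency for one factor over its frequency for the tag-only sample. To obtain reads, GST-fused human transcription factors were expressed in yeast, captured on glutathione beads, barcoded with DNA and pooled with that sample. Pools met 200 nmole of a 16-mer random double-stranded DNA library in Tris/NaCl/DTT/glycerol buffer for 30 min at room temperature before washing, 0.1% formaldehyde crosslinking, proximity ligation (BsaI/T4 ligase, 1 h, 37 °C), PCR and Illumina NextSeq500 sequencing.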
# ETV5 = ETV5 (Homo sapiens, UniProt P41161 1-510); details: protein: recombinant; tags: N-terminal GST; dsDNA, one strand shown
# Method in brief: as §1
# HSF1 = HSF1 (Homo sapiens, UniProt Q00613 1-529); details: protein: recombinant; tags: N-terminal GST; chain copies: 3; dsDNA, one strand shown
# Method in brief: as §1
# SPIC = target: T2, SPIC (Homo sapiens, UniProt Q8N5J4 1-248); details: protein: recombinant; tags: N-terminal GST; dsDNA, one strand shown
# T2 sequence: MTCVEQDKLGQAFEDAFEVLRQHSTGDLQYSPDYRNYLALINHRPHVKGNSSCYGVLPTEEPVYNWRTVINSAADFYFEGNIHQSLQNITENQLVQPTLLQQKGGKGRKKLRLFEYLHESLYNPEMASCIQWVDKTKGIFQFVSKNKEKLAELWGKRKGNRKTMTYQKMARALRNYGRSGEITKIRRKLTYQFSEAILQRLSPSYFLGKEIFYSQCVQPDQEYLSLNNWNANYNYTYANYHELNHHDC
# Method in brief: as §1
# ELF4 = ELF4 (Homo sapiens, UniProt Q99607 1-663); details: protein: recombinant; tags: N-terminal GST; dsDNA, one strand shown
# Method in brief: as §1
# ELK4 = target: T3, ELK4 (Homo sapiens, UniProt P28324-2 1-405); details: protein: recombinant; tags: N-terminal GST; dsDNA, one strand shown
# T3 sequence: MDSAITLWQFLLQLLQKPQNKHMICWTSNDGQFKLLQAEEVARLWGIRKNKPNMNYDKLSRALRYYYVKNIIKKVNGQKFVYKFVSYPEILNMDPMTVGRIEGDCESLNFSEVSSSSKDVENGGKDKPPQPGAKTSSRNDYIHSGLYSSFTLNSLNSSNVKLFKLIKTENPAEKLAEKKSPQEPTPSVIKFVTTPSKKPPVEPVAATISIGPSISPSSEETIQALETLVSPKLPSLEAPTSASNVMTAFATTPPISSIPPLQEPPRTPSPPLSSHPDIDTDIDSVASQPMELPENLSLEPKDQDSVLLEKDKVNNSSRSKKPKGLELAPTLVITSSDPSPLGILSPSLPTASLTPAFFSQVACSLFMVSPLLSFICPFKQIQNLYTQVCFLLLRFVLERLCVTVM
# Method in brief: as §1
# ETV2 = target: T4, ETV2 (Homo sapiens, UniProt O00321 1-342); details: protein: recombinant; tags: N-terminal GST; dsDNA, one strand shown
# T4 sequence: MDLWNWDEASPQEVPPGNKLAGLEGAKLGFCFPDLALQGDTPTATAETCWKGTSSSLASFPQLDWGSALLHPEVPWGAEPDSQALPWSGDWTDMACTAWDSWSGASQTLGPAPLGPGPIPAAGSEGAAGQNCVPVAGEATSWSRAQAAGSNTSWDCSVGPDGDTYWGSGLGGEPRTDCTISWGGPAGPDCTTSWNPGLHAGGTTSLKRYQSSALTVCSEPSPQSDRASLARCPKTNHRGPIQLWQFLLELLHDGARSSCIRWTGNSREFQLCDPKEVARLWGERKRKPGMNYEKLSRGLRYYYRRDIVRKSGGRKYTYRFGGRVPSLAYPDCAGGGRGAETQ
# Method in brief: as §1
# ELF3 = target: T5, ELF3 (Homo sapiens, UniProt P78545 1-371); details: protein: recombinant; tags: N-terminal GST; dsDNA, one strand shown
# T5 sequence: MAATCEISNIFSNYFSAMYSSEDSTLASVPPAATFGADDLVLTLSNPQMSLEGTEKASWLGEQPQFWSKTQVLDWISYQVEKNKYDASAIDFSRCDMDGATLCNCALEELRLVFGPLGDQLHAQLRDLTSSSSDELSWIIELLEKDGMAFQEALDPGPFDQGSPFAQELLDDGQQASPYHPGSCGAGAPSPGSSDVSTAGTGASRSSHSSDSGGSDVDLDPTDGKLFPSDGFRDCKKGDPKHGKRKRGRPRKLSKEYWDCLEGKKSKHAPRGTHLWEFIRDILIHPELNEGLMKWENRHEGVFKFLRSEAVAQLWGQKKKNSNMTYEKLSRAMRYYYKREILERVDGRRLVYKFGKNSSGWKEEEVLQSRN
# Method in brief: as §1
# CRX = CRX (Homo sapiens, UniProt O43186 1-299); details: protein: recombinant; tags: N-terminal GST; dsDNA, one strand shown
# Method in brief: as §1
# ETV1 = ETV1 (Homo sapiens, UniProt P50549 1-477); details: protein: recombinant; tags: N-terminal GST; dsDNA, one strand shown
# Method in brief: as §1
# ERF = target: T6, ERF (Homo sapiens, UniProt P50548 1-548); details: protein: recombinant; tags: N-terminal GST; dsDNA, one strand shown
# T6 sequence: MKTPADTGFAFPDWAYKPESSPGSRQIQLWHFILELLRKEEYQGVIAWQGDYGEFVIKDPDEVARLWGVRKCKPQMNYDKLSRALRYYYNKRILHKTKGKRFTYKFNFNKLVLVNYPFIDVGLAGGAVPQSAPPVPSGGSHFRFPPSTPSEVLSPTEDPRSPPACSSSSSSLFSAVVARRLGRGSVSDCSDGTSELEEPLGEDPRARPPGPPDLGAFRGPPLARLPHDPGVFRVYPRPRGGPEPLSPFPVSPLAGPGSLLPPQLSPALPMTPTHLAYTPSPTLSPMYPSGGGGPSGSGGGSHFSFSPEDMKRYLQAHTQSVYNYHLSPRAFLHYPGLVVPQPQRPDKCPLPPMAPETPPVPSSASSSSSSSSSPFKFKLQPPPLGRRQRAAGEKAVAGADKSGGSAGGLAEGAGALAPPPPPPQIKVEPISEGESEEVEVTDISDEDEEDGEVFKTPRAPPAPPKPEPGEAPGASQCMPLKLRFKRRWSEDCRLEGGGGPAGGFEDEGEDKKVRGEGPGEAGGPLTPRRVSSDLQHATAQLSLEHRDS
# Method in brief: as §1
# ETV3L = target: T7, ETV3L (Homo sapiens, UniProt Q6ZN32 1-361); details: protein: recombinant; tags: N-terminal GST; dsDNA, one strand shown
# T7 sequence: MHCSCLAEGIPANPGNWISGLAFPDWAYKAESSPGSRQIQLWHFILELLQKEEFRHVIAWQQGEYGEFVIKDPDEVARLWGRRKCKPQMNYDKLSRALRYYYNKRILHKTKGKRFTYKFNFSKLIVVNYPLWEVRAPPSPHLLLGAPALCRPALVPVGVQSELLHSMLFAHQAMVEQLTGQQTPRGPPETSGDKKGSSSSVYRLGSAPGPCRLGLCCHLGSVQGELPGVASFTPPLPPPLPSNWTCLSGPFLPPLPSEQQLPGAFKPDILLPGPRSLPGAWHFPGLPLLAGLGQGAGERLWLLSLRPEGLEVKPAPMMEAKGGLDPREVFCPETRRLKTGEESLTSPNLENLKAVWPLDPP
# Method in brief: as §1
# ETS2 = target: T8, ETS2 (Homo sapiens, UniProt P15036 1-469); details: protein: recombinant; tags: N-terminal GST; dsDNA, one strand shown
# T8 sequence: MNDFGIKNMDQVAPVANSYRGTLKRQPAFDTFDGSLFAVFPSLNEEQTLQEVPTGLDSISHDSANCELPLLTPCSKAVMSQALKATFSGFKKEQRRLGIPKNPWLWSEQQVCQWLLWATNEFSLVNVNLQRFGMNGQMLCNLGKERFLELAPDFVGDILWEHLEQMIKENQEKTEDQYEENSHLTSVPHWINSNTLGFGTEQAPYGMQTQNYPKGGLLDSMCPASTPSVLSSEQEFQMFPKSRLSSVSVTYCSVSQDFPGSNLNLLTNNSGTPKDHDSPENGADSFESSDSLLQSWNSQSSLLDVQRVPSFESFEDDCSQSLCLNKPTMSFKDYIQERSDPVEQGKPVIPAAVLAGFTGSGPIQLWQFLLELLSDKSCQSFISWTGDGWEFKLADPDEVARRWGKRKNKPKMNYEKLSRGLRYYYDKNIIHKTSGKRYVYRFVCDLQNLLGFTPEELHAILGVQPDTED
# Method in brief: as §1
# SPDEF = target: T9, SPDEF (Homo sapiens, UniProt O95238 1-335); details: protein: recombinant; tags: N-terminal GST; dsDNA, one strand shown
# T9 sequence: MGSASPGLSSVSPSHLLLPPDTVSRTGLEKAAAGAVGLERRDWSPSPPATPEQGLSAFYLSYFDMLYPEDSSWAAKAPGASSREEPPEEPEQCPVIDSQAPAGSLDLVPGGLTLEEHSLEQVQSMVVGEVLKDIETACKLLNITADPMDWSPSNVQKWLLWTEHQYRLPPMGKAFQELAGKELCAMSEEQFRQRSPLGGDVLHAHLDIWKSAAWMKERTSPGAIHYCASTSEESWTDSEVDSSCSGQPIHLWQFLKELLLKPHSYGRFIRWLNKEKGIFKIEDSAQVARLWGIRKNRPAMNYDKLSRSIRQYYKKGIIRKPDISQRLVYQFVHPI
# Method in brief: as §1
# ETV7 = target: T10, ETV7 (Homo sapiens, UniProt Q9Y603 1-341); details: protein: recombinant; tags: N-terminal GST; dsDNA, one strand shown
# T10 sequence: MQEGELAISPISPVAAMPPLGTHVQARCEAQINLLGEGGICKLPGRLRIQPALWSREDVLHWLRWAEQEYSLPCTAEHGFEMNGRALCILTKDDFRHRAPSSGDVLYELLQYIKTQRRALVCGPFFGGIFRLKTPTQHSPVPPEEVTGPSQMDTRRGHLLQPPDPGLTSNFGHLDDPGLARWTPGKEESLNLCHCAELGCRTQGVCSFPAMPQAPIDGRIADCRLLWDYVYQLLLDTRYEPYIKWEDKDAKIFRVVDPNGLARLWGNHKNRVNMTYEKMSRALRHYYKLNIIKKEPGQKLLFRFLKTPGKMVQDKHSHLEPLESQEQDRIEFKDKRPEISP
# Method in brief: as §1
# ELF5 = target: T11, ELF5 (Homo sapiens, UniProt Q9UKW6-2 1-255); details: protein: recombinant; tags: N-terminal GST; dsDNA, one strand shown
# T11 sequence: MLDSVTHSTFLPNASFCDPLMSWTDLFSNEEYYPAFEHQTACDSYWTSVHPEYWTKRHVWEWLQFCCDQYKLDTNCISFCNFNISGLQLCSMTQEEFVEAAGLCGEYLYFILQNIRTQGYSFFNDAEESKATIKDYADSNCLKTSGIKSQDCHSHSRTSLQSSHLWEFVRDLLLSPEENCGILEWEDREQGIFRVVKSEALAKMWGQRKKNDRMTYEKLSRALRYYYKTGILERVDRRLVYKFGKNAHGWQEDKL
# Method in brief: as §1
# ETV3 = target: T12, ETV3 (Homo sapiens, UniProt P41162-2 1-143); details: protein: recombinant; tags: N-terminal GST; dsDNA, one strand shown
# T12 sequence: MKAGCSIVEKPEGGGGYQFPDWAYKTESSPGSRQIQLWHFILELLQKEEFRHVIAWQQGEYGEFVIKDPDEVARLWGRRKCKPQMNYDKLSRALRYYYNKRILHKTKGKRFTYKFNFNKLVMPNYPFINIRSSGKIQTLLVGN
# Method in brief: as §1
# ETV6 = ETV6 (Homo sapiens, UniProt P41212 1-452); details: protein: recombinant; tags: N-terminal GST; dsDNA, one strand shown
# Method in brief: as §1
# ETV6, sequence (P41212 whole entry): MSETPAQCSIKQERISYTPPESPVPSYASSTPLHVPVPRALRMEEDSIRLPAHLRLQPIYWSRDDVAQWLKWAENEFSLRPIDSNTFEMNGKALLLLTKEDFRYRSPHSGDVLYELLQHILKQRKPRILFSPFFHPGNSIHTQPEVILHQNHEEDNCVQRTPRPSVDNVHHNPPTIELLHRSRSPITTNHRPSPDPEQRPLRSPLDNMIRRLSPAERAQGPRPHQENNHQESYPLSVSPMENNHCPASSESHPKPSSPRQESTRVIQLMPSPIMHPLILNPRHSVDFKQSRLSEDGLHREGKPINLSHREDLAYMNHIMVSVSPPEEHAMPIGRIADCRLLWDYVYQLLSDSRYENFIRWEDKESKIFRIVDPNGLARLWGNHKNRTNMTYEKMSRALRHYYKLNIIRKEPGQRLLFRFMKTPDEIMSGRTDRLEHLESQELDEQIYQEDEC
# CRX, sequence (O43186 whole entry): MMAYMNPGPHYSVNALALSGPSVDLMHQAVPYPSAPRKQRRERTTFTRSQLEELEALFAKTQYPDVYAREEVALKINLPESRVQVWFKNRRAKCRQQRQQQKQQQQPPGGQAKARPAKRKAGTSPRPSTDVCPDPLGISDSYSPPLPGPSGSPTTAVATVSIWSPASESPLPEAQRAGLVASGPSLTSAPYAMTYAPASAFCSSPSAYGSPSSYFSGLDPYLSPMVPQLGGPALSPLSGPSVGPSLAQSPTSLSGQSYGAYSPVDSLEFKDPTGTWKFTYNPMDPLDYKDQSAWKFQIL
# HSF1, sequence (Q00613 whole entry): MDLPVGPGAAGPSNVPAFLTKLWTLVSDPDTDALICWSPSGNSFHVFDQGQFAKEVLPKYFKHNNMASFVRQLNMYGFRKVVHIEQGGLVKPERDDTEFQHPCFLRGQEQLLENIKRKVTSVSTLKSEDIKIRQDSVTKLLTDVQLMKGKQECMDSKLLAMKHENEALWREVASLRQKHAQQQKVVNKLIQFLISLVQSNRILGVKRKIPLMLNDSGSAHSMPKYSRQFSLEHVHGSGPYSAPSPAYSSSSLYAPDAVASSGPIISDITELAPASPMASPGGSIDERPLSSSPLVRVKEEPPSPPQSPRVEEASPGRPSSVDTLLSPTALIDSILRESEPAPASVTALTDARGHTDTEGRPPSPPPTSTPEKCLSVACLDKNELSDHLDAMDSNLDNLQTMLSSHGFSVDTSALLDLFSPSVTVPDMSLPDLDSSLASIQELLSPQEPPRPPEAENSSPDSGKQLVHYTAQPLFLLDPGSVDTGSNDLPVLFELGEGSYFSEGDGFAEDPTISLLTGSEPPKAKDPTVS
# ELF4, sequence (Q99607 whole entry): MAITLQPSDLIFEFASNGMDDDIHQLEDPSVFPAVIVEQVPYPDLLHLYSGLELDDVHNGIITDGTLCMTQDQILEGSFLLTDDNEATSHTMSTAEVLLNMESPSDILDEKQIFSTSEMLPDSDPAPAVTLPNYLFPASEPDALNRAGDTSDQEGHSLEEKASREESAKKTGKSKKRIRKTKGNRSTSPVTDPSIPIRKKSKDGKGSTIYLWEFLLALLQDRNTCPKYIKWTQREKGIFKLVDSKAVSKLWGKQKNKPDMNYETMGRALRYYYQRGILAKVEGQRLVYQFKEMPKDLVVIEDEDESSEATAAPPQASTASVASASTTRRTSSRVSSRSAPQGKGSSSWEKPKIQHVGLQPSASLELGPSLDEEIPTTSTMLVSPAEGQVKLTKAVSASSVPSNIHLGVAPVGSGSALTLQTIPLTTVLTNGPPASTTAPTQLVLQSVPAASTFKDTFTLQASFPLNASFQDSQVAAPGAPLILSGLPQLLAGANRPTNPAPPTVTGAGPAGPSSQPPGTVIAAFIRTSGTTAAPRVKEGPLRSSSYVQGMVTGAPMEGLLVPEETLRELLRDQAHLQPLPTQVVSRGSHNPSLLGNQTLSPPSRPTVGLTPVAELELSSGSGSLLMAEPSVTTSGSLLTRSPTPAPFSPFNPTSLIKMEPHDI
# ETV5, sequence (P41161 whole entry): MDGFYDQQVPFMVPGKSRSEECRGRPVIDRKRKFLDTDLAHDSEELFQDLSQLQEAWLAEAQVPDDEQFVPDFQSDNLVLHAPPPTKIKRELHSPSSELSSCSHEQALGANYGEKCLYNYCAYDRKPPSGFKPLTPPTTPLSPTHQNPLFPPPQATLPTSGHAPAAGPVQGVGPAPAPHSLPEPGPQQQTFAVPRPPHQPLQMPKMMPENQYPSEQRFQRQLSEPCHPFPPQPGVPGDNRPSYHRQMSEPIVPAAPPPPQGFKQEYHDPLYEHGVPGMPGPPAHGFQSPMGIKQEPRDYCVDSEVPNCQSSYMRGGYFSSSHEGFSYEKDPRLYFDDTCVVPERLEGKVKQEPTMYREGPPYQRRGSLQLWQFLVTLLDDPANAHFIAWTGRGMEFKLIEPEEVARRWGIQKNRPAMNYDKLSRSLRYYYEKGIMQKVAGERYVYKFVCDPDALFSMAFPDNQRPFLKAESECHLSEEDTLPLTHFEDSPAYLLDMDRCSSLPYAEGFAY
# ETV1, sequence (P50549 whole entry): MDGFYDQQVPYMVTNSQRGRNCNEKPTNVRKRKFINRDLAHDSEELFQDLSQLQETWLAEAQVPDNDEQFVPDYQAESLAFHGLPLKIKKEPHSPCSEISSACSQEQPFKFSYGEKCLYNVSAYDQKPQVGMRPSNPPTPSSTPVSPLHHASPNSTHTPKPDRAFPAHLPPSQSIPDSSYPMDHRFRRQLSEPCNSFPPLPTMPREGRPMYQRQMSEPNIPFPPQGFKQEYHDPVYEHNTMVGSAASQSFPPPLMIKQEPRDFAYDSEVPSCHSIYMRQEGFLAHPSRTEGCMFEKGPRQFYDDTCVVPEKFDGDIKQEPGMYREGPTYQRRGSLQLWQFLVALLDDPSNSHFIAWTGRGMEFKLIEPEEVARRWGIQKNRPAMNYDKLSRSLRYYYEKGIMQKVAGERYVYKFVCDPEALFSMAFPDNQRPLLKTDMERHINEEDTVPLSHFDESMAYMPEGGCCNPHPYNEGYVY
sequence,measurement,setting,value
CCGTCT,binding signal,FEV,"1.3 fold enrichment (6-mer frequency, TF over GST control)"
same,binding signal,ETV5,"1.36 fold enrichment (6-mer frequency, TF over GST control)"
same,binding signal,HSF1,"1.29 fold enrichment (6-mer frequency, TF over GST control)"
same,binding signal,SPIC,"1.45 fold enrichment (6-mer frequency, TF over GST control)"
same,binding signal,ELF4,"1.37 fold enrichment (6-mer frequency, TF over GST control)"
same,binding signal,ELK4,"1.4 fold enrichment (6-mer frequency, TF over GST control)"
same,binding signal,ETV2,"1.32 fold enrichment (6-mer frequency, TF over GST control)"
same,binding signal,ELF3,"1.25 fold enrichment (6-mer frequency, TF over GST control)"
same,binding signal,CRX,"1.26 fold enrichment (6-mer frequency, TF over GST control)"
same,binding signal,ETV1,"1.38 fold enrichment (6-mer frequency, TF over GST control)"
same,binding signal,ERF,"1.28 fold enrichment (6-mer frequency, TF over GST control)"
same,binding signal,ETV3L,"1.4 fold enrichment (6-mer frequency, TF over GST control)"
same,binding signal,ETS2,"1.29 fold enrichment (6-mer frequency, TF over GST control)"
same,binding signal,SPDEF,"1.42 fold enrichment (6-mer frequency, TF over GST control)"
same,binding signal,ETV7,"1.26 fold enrichment (6-mer frequency, TF over GST control)"
same,binding signal,ELF5,"1.39 fold enrichment (6-mer frequency, TF over GST control)"
same,binding signal,ETV3,"1.36 fold enrichment (6-mer frequency, TF over GST control)"
same,binding signal,ETV6,"1.39 fold enrichment (6-mer frequency, TF over GST control)"
